Experimental data reported in PubChem BioAssay (NCATS).
“And” between values parts separate entries of the source, which are not always exact repeats. Identical values can stand only once. Results filed as inconclusive are left out. The source made the active and inactive calls. The call rests on the fitted dose curve; in most records, active means well fitted curve in the direction sought with a large enough effect; inconclusive means small, poorly fitted or top-dose-only effect, or another doubt; inactive means no such curve, though single readings can be large; an effect the other way counts as inactive or inconclusive.

Assays:
[1] = qHTS of pediatric cancer cell lines to identify multiple opportunities for drug repurposing: Primary screen for TC32 cells (AID 1347089); further: nearly all actives have a fitted effect of over 60% in size
Outline: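 In the primary qHTS, MIPE compounds were tested at 11 concentrations (0.78 nM to 46 µM) and NPC compounds at 8 (0.59 nM to 46 µM) on TC32 cells for 48 h. CellTiter-Glo luminescence gave viability.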

[2] = qHTS of pediatric cancer cell lines to identify multiple opportunities for drug repurposing: Primary screen for DAOY cells (AID 1347090); further: nearly all actives have a fitted effect of over 55% in size
Outline: (§1)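 Eight- or eleven-point concentration series, 48 h treatment at 37 degrees C in growth media; readout CellTiter-Glo luminescence. Potency and efficacy were taken from the concentration-response curves.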

[3] = qHTS of pediatric cancer cell lines to identify multiple opportunities for drug repurposing: Primary screen for SJ-GBM2 cells (AID 1347091)
Outline: as §1

[4] = qHTS of pediatric cancer cell lines to identify multiple opportunities for drug repurposing: Primary screen for A673 cells (AID 1347092); further: nearly all actives have a fitted effect of over 45% in size
Outline: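 48 h compound exposure, A673, 500-1,000 cells/well, 37 degrees C/5% CO2. MIPE: 11-point, 0.78 nM-46 µM; NPC: 8-point, 0.59 nM-46 µM (final). Readout CellTiter-Glo luminescence after 15 min RT.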

[5] = qHTS of pediatric cancer cell lines to identify multiple opportunities for drug repurposing: Primary screen for SK-N-MC cells (AID 1347093)
Outline: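 Metabolically active cells were quantified by ATP-dependent luminescence (CellTiter-Glo, 15 min at room temperature) following 48 h treatment. Cells had been plated at 500-1,000 per well and settled for 5 h beforehand.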

[6] = qHTS of pediatric cancer cell lines to identify multiple opportunities for drug repurposing: Primary screen for NB-EBc1 cells (AID 1347095)
Outline: (§2)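 Readout: CellTiter-Glo luminescence, 48 h treatment. Controls DMSO (neutral) and bortezomib 2.3 µM final (positive). Potency and efficacy taken from primary-screen concentration-response curves.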

[7] = qHTS of pediatric cancer cell lines to identify multiple opportunities for drug repurposing: Primary screen for U-2 OS cells (AID 1347096); further: nearly all actives have a fitted effect of over 50% in size
Outline: (§3)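 Cells (500-1,000/well) in growth media were settled 5 h at 37 degrees C, then given compounds for 48 h. Viability was read as CellTiter-Glo luminescence. Primary runs used MIPE at 11 points (0.78 nM-46 µM) and NPC at 8 points (0.59 nM-46 µM); follow-ups used 11 points.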

[8] = qHTS of pediatric cancer cell lines to identify multiple opportunities for drug repurposing: Primary screen for Saos-2 cells (AID 1347097); further: nearly all actives have a fitted effect of over 40% in size
Outline: as §2

[9] = qHTS of pediatric cancer cell lines to identify multiple opportunities for drug repurposing: Primary screen for SK-N-SH cells (AID 1347098); further: nearly all actives have a fitted effect of over 65% in size
Outline: (§4)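 Cells (500-1,000/well) rested 5 h, then received compounds for 48 h; metabolically active cells were measured by CellTiter-Glo luminescence. Final concentrations spanned up to 46 µM (MIPE, 11-point) or 0.59 nM-46 µM (NPC, 8-point) in primary screens, 11-point in follow-ups.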

[10] = qHTS of pediatric cancer cell lines to identify multiple opportunities for drug repurposing: Primary screen for NB1643 cells (AID 1347099); further: nearly all actives have a fitted effect of over 50% in size
Outline: as §2

[11] = qHTS of pediatric cancer cell lines to identify multiple opportunities for drug repurposing: Primary screen for LAN-5 cells (AID 1347100)
Outline: as §3

[12] = qHTS of pediatric cancer cell lines to identify multiple opportunities for drug repurposing: Primary screen for Rh18 cells (AID 1347102); further: nearly all actives have a fitted effect of over 65% in size
Outline: as §3

[13] = qHTS of pediatric cancer cell lines to identify multiple opportunities for drug repurposing: Primary screen for RD cells (AID 1347104); further: nearly all actives have a fitted effect of over 55% in size
Outline: as §2

[14] = qHTS of pediatric cancer cell lines to identify multiple opportunities for drug repurposing: Primary screen for BT-12 cells (AID 1347101); further: nearly all actives have a fitted effect of over 25% in size
Outline: as §4

[15] = qHTS of pediatric cancer cell lines to identify multiple opportunities for drug repurposing: Primary screen for OHS-50 cells (AID 1347103); further: nearly all actives have a fitted effect of over 40% in size
Outline: as §4

[16] = qHTS of pediatric cancer cell lines to identify multiple opportunities for drug repurposing: Primary screen for BT-37 cells (AID 1347094)
Outline: as §2

Measured: Potency
Potency means the concentration at half of the fitted maximal effect.

CCC(=O)O[C@]1(C(=O)CCl)[C@@H](C)C[C@H]2[C@@H]3CCC4=CC(=O)C=C[C@]4(C)[C@@]3(F)[C@@H](O)C[C@@]21C
inactive: [1] | [2] | [3] | [4] | [6] | [7] | [8] | [9] | [10] | [11] | [12] | [13]
active: [5] 26.6 µM and 20.9 µM

C1CCC(C(CC2CCCCN2)C2CCCCC2)CC1 (centres undefined)
inactive: [1] | [2] | [7]
active: [4] 10.6 µM and 23.5 µM | [5] 11.9 µM | [6] 26.4 µM | [9] 15.4 µM | [10] 21.1 µM | [14] 5.5 µM and 30.6 µM | [12] 16.8 µM and 26.4 µM | [15] 13.8 µM and 19.3 µM | [13] 21.1 µM and 29.6 µM

CCOC(=O)[C@H](CCc1ccccc1)N[C@H]1CCc2ccccc2N(CC(=O)O)C1=O
inactive: [1] | [7]
active: [3] 23.5 µM | [9] 24.1 µM | [14] 27.3 µM | [15] 24.3 µM | [13] 26.4 µM

O=C(N[C@H](CO)[C@H](O)c1ccc([N+](=O)[O-])cc1)C(Cl)Cl
inactive: [1] | [2] | [3] | [4] | [5] | [6] | [7] | [10] | [11] | [14] | [12] | [15] | [13]

CCOc1cc(N)c(Cl)cc1C(=O)NCC1CN(Cc2ccc(F)cc2)CCO1 (centres undefined)
inactive: [1] | [2] | [3] | [4] | [16] | [6] | [7] | [8] | [9] | [10] | [11] | [14] | [12] | [13]

CC1(C)[C@H](C(=O)O)N2C(=O)C[C@H]2S1(=O)=O
inactive: [1] | [2] | [3] | [4] | [16] | [7] | [9] | [10] | [11] | [14] | [12] | [15] | [13]

O=C(O)c1cccnc1
inactive: [1] | [2] | [3] | [4] | [16] | [6] | [7] | [8] | [9] | [10] | [11] | [14] | [12] | [15] | [13]

O=c1cc(O)c(Cl)c[nH]1
inactive: [1] | [3] | [16] | [7] | [8] | [9] | [11] | [14] | [12] | [15]

CNC1CCCN(c2c(F)cc3c(=O)c(C(=O)O)cn(C4CC4)c3c2OC)C1 (centres undefined)
inactive: [1] | [2] | [3] | [5] | [6] | [7] | [8] | [11] | [14] | [12] | [15] | [13]

COc1cnc(NS(=O)(=O)c2ccc(N)cc2)nc1
inactive: [1] | [2] | [3] | [16] | [7] | [14] | [12]

COc1nc(N)nc2c1ncn2[C@@H]1O[C@H](CO)[C@@H](O)[C@@H]1O
inactive: [1] | [2] | [3] | [4] | [5] | [7] | [9] | [10] | [11] | [14] | [12] | [15] | [13]

CCCCOc1ccc(CC(=O)NO)cc1
inactive: [1] | [14]
active: [2] 11.8 µM | [4] 16.8 µM and 2.96 µM | [5] 7.43 µM | [16] 19.5 µM | [6] 18.7 µM | [7] 26.6 µM | [9] 19.2 µM | [11] 23.5 µM | [13] 15 µM and 26.4 µM

CCn1cc(C(=O)O)c(=O)c2cc(F)c(N3CCN(C)CC3)cc21
inactive: [1] | [2] | [3] | [4] | [5] | [7] | [8] | [9] | [10] | [11] | [14] | [12]

Clc1ccccc1CN1CCc2sccc2C1
active: [16] 1.53 µM | [8] 1.48 µM | [14] 1.93 µM
inactive: [1] | [2] | [7] | [9] | [10] | [12] | [13]

COc1cc(NCc2ccc3nc(N)nc(N)c3c2C)cc(OC)c1OC
inactive: [12]
active: [1] 2.94 µM and 33.3 nM | [2] 3.72 µM and 133 nM | [3] 2.64 µM and 29.9 nM | [4] 3.72 µM and 168 nM | [5] 332 nM and 11.9 nM | [7] 3.72 µM | [8] 11.8 µM | [10] 14.8 µM | [11] 16.6 µM | [14] 2.17 µM and 55 nM | [15] 19.3 µM

CCn1cc(C(=O)O)c(=O)c2cc(F)c(N3CCNCC3)cc21
inactive: [2] | [3] | [4] | [5] | [16] | [6] | [7] | [8] | [9] | [10] | [11] | [14] | [12] | [15] | [13]
